Results on 17 compounds are retold here after PubChem BioAssay (Tox21).

The nature of experiment [1]: qHTS assay for small molecules that induce genotoxicity in human embryonic kidney cells expressing luciferase-tagged ATAD5 (AID 651632). Also: nearly all actives have a fitted effect of over 15% in size. The gist of the method: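 Test compounds were delivered by pin tool onto HEK293T reporter cells (2,000/well) expressing ATAD5 fused to luciferase. After 16 hr at 37C, 5% CO2, Amplite was added for 30 min at room temperature and luminescence was measured.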
In general terms: qHTS replaces the single test concentration by a dilution series.

A short description of experiment [2]: qHTS assay for small molecule agonists of the p53 signaling pathway - cell viability (AID 651633; calls by dose curve; also: nearly all actives have a fitted effect of over 30% in size; also: potency is read from the fitted curve at half-maximal effect). An outline of the steps: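 p53RE-bla cells, seeded at 4,000 per well and rested 5 h at 37 C/5% CO2, received compounds in DMSO for 16 h at 37 C. CellTiter-Glo was then added, and luminescence was read after 30 min at room temperature to gauge cytotoxicity.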
A short description of experiment [3]: qHTS assay for small molecules that induce genotoxicity in human embryonic kidney cells expressing luciferase-tagged ATAD5 - cell viability (AID 651634; calls by dose curve; also: nearly all actives have a fitted effect of over 25% in size; also: potency is read from the fitted curve at half-maximal effect). The gist of the method:
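Quantitative high-throughput format. HEK293T cells expressing ATAD5 fused to luciferase were plated at 2,000 cells/well and treated 15.5 hr with compound versus DMSO. Viability was determined by fluorescent live-cell protease substrate, 30 min at 37C.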

Experiment [4] is described as follows: qHTS assay for small molecule disruptors of the mitochondrial membrane potential (AID 720635). Also: potency is read from the fitted curve at half-maximal effect. The gist of the method:
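HepG2 cells (2,000/well) attached overnight at 37C, then took compound for 1 hr at 37C, 5% CO2. Mito-MPS dye was added for 30 min; fluorescence was read at 490/535 nm (monomers) and 540/590 nm (aggregates).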

The nature of experiment [5]: qHTS assay to test for compound auto fluorescence at 590 nm (red) in HepG2 cells (AID 720674). The gist of the method:
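Rose Bengal sodium served as the red fluorophore standard. HepG2 monolayers (overnight attachment, MEM with 10% FBS) were exposed to test compounds for 1 hr at 37 C and read at Ex 540/Em 590 nm.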

Experiment [6] in a line: qHTS assay to test for compound auto fluorescence at 535 nm (green) in HepG2 cells (AID 720675).
Experiment [7] can be described thus: qHTS assay to test for compound auto fluorescence at 460 nm (blue) in HEK293 cells (AID 720678). Also: potency is read from the fitted curve at half-maximal effect. An outline of the steps:
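Auto fluorescence in the blue band was quantified as triamterene equivalency. HEK293 cells were seeded at 2,000/well, dosed after a 4-5 hr attachment, and kept overnight at 37C before the 405/460 nm reading.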

Experiment [8] can be described thus: qHTS assay to test for compound auto fluorescence at 590 nm (red) in HEK293 cells (AID 720679). The gist of the method: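 Autofluorescence equivalency to Rose Bengal sodium, 540/590nm, in HEK293 cells exposed overnight to 23 nL compound per well.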
Experiment [9] can be described thus: qHTS assay for small molecule disruptors of the mitochondrial membrane potential - cell viability (AID 720634; calls by dose curve; also: nearly all actives have a fitted effect of over 20% in size; also: potency is read from the fitted curve at half-maximal effect). The gist of the method: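 Same-well counter-screen: following the MMP dye addition, CellTiter-Glo was added to 1 hr compound-treated HepG2 cells and luminescence read after 30 min at room temperature.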

Where “and” joins values, the source holds several entries; their conditions need not be identical. Identical values can stand only once. Results filed as inconclusive are left out. More than one record can exist for a structure, and the calls need not agree. Calls of active or inactive are those of the source. Unless noted, calls follow the shape of the dose curve; as a rule, active = well fitted curve in the direction sought with a large enough effect in the repeat runs; inconclusive = weak or mixed curves; inactive = no such curve, though single readings can be large; an effect the other way counts as inactive or inconclusive.
Tags tell the direction and shape of the fitted curve or compound fluorescence and quenching.

`O=[N+]([O-])c1cc([N+](=O)[O-])c2ccccc2c1`: the Potency result in [1], in experiment [2], in [3] and in [7] was “inactive” each time. Moreover, in experiment [4], the Potency is 10.9 µM (active). The outcome in [5], in experiment [6] and in experiment [8] was inactive.
Consider `CCOCCOC(C)=O`, for which the Potency result in [1], in experiment [2], in experiment [3], in experiment [9] and in [7] was “inactive” throughout. Besides, the result in experiment [5], in experiment [6] and in experiment [8] was inactive.
For the compound `C[C@H]1O[C@@H](O[C@H]2[C@@H](O)C[C@H](O[C@H]3[C@@H](O)C[C@H](O[C@H]4CC[C@@]5(C)[C@H](CC[C@@H]6[C@@H]5CC[C@]5(C)[C@@H](C7=CC(=O)OC7)CC[C@]65O)C4)O[C@@H]3C)O[C@@H]2C)C[C@H](O)[C@@H]1O`, the Potency entry in experiment [1], in [9] and in [7] was “inactive” in each case. Also, the Potency in experiment [2] was 47.3 nM (active) and 12.3 nM (active); in experiment [3] it was 53.1 nM (active) and 30.8 nM (active); in [4], 119 nM (active) and 97.5 nM (active). In addition, the call in experiment [5], in [6] and in experiment [8] was inactive.
Consider `ClC(Cl)=C(c1ccc(Cl)cc1)c1ccc(Cl)cc1`, for which the Potency result in experiment [1], in experiment [3], in [9] and in [7] was “inactive” throughout. For the same compound, the Potency in [2] is 70.3 µM (active) and 48.6 µM (active); in experiment [4] it was 22.2 µM (active) and 24.3 µM (active). The call in experiment [5], in experiment [6] and in experiment [8] was inactive.
Consider `ClC1=C(Cl)C2(Cl)C3C(Cl)C=CC3C1(Cl)C2(Cl)Cl` (stereo not given), for which the Potency result in experiment [1], in experiment [3], in [9] and in experiment [7] was “inactive” throughout. In addition, the Potency in experiment [2] is 68.9 µM (active) and 54.5 µM (active); in [4], 27.4 µM (active) and 54.5 µM (active). Besides, the result in [5], in experiment [6] and in experiment [8] was inactive.
Take `ClC1=C(Cl)C2(Cl)C3C(Cl)C(Cl)CC3C1(Cl)C2(Cl)Cl` (stereo not given): the Potency entry in [1], in [3], in experiment [9] and in experiment [7] was “inactive” each time. Moreover, the Potency in experiment [2] was 54.3 µM (active) and 61.1 µM (active); in experiment [4], 7.67 µM (active) and 13.7 µM (active). Further, the call in experiment [5], in [6] and in [8] was inactive.
For `O=C1c2ccccc2C(=O)C1C(=O)C(c1ccccc1)c1ccc(Cl)cc1` (stereo not given), the Potency result in [1] and in [7] was “inactive” each time. The Potency in [2] was 24.3 µM (active); in [3], 3.06 µM (active); in [9], 61.1 µM (active); in [4] it was 0.386 µM (active). The call in experiment [5], in [6] and in experiment [8] was inactive.
As to `Cc1c(Cl)c(=O)oc2cc(OP(=O)(OCCCl)OCCCl)ccc12`, the Potency entry in [1], in experiment [2], in [3] and in experiment [9] was “inactive” throughout. Besides, the result in experiment [5], in experiment [6] and in experiment [8] was inactive. Moreover, the Potency in experiment [7] is 12.6 µM [fluorescent] (active).
Take `CC[C@H]1C[C@@H]2C[C@H]3c4[nH]c5ccc(OC)cc5c4CCN(C2)[C@@H]13`: the Potency entry in [1], in [2], in [3], in experiment [9] and in experiment [7] was “inactive” in each case. Also, the outcome in [5], in experiment [6] and in [8] was inactive.
For the compound `CCCCCCCCCCCCBr`, the Potency result in experiment [1], in experiment [3] and in [7] was “inactive” each time. Further, in experiment [4], the Potency is 27.3 µM (active). Moreover, the compound was called inactive in [5], in experiment [6] and in experiment [8].
Take `CC(C)(C)C(O)/C(=C\c1ccc(Cl)cc1Cl)n1cncn1` (stereo not given): the Potency result in [1], in [2] and in [7] was “inactive” in each case. Besides, the Potency in experiment [4] is 10.4 µM (active). For the same compound, the compound was called inactive in experiment [5], in [6] and in experiment [8].
Turning to `CCCCCCCCCCCCCCC(Br)C(=O)O` (stereo not given), the Potency result in [1], in [9] and in experiment [7] was “inactive” each time. Moreover, in experiment [2], the Potency is 54.5 µM (active). Also, the compound was classed as inactive in experiment [5], in experiment [6] and in experiment [8].
For `CCCCCCCCCC[N+](C)(C)CCCCCCCCCC`, the Potency result in [1] and in [7] was “inactive” throughout. In addition, the Potency in [2] was 26.6 µM (active) and 61.1 µM (active); in experiment [9], 26.6 µM (active) and inactive; in experiment [4] it was 8.41 µM (active) and 24.3 µM (active). Moreover, the compound was classed as inactive in experiment [5], in experiment [6] and in [8].
In the case of `CC[C@H](C)[C@H]1O[C@]2(C=C[C@@H]1C)C[C@@H]1C[C@@H](C/C=C(\C)[C@@H](O[C@H]3C[C@H](OC)[C@@H](O[C@H]4C[C@H](OC)[C@@H](O)[C@H](C)O4)[C@H](C)O3)[C@@H](C)/C=C/C=C3\CO[C@@H]4[C@H](O)C(C)=C[C@@H](C(=O)O1)[C@]34O)O2`, the Potency entry in experiment [1], in [9] and in experiment [7] was “inactive” in each case. Also, the Potency is 14.4 µM (active) in experiment [2] and 28.7 µM (active) in experiment [4]. Besides, the compound was classed as inactive in experiment [5], in experiment [6] and in experiment [8].
With `C[C@@H]1O[C@@H](O[C@H]2C[C@@H](O)[C@]3(CO)[C@H]4[C@H](O)C[C@]5(C)[C@@H](C6=CC(=O)OC6)CC[C@]5(O)[C@@H]4CC[C@]3(O)C2)[C@H](O)[C@H](O)[C@H]1O`, the Potency entry in experiment [1] and in experiment [7] was “inactive” in each case. Moreover, the Potency was 33.5 nM (active) and 53.1 nM (active) and 20.6 nM (active) in [2]; 59.6 nM (active) and 37.6 nM (active) and 32.6 nM (active) in experiment [3]. Further, the result in experiment [5], in [6] and in [8] was inactive.
For `CC1(C)CC/C(=C/c2ccc(Cl)cc2)C1(O)Cn1cncn1` (stereo not given), the Potency result in experiment [1], in experiment [3], in experiment [9] and in experiment [7] was “inactive” throughout. The outcome in [5], in experiment [6] and in experiment [8] was inactive.
For the compound `OC(c1ccc(Cl)cc1)(c1ccc(Cl)cc1)C(Cl)(Cl)Cl`, the Potency entry in experiment [1] and in experiment [7] was “inactive” in each case. Besides, the figures for the Potency in experiment [2] and in experiment [4] were 61.1 µM (active) and 6.11 µM (active), respectively. Moreover, the result in experiment [5], in [6] and in experiment [8] was inactive.
